In PubChem BioAssay (NCI):
Compounds without any hit were thinned out: in the full panel of roughly 83,000, 20% have a hit.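 Testing used 96-well plates and a 48-hour single-concentration exposure. Example: -40 means 40% of the starting cells died.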 Unmarked numbers belong to inactive results. Activity calls are given as the source filed them. How the source made its calls: active means growth percent below 10; inactive means the rest.

Test system: HL-60(TB) leukemia
Experiment: NCI-60 one-dose screen, 48 h (100 = growth as untreated, 0 = no growth, -100 = all killed)
Conditions: 10 µM unless noted

| SMILES | growth |
| --- | --- |
| COc1cccc(N2CCN(c3ncnc4cc[nH]c34)CC2)c1 | 71.3% |
| CC(C)(C)[Si](C)(C)OC1[C@@H](CNC(N)=O)O[C@@H](n2cnc3c(NC(=O)Nc4ccccc4)ncnc32)[C@H]1O[Si](C)(C)C(C)(C)C (stereo partly specified) | 52% |
| COC(=O)[C@]12CC[C@@H](C)[C@H](C)[C@@H]1C1=CC[C@@H]3[C@@]4(C)C(C=O)=C[C@@](C)(CO)[C@@H]4[C@H](O)C[C@@]3(C)[C@]1(C)CC2 | -14.4% (active) |
| Clc1cccc(Cl)c1/C=C/c1cc(/C=C/c2c(Cl)cccc2Cl)[nH]n1 | 12.6% |
| O=C(CCNCc1ccccc1)c1ccccc1 | 104% |
| Cc1ccccc1NC(=O)c1sc2nc(C)c(C(C)O)cc2c1N (stereo unspecified) | -14.8% (active) |
| CN(Cc1cnc2nc(N)nc(N)c2n1)c1ccc(C(=O)NC(CCC(=O)O)C(=O)O)cc1 (stereo unspecified) | 29.5% |
| COCCNc1ccc2c3c(cccc13)C(=O)N(CCN(C)C)C2=O | -17% (active) |
| CC1(C)N=C(N)N=C(N)N1c1cccc(CN)c1 | 86.8% |
| CC(=O)OC1Oc2cc(C)c(C)cc2-c2oc(=O)c(-c3ccc(F)cc3)cc21 (stereo unspecified) | 12.5% |
| O=[N+]([O-])c1ccc(-c2nc(-c3ccccc3)c(-c3ccccc3)n2-c2ccccc2)cc1 | -16.4% (active) |
| Cc1ccccc1Nc1n[nH]c(Cc2ccccc2)n1 | 66.9% |
| O=C(Cn1cc(CN2CCN(c3ccnc4cc(Cl)ccc34)CC2)nn1)Nc1cccc([N+](=O)[O-])c1 | 102% |
| Cc1c(O)nc(N)[nH]c1=O | 137% |
| CNCCCn1c2c(c3ccc(F)cc3c1=O)C(=O)c1cc(OC)cnc1-2 | -16.7% (active) |
| Cc1[nH]c(C(=O)Nc2ccc(C(N)=O)cc2OC(C)C)c(Cl)c1Cl | 97.1% |
| COC(=O)C(C)NC1=C(Cl)C(=O)C(NC(C)C(=O)OC)=C(Cl)C1=O (stereo unspecified) | 97.8% |
| Cc1ccc2c(=O)cc(C(=O)Nc3sc4c(c3C(=O)NCc3cccnc3)CCCC4)oc2c1C | 88.3% |
| Nc1c(C(=O)Nc2ccncc2)sc2nc3c(cc12)CCCCC3 | 55.5% |
| Cc1cc(C)cc(Nc2cc(C)nc3nc(C(F)(F)F)nn23)c1 | 15.4% |
| CC1=C2[C@@H](CC1)[C@]1(C)O[C@@](C3CCCCC3)(C[C@H]1OC(=O)CO)[C@H]2OC(=O)/C=C/c1ccccc1 | 82.5% |
| O=C1/C(=C/c2ccc([N+](=O)[O-])o2)Oc2ccc(Br)cc21 | 43.2% |
| O=C(NCCCNC(=O)OCc1ccc2cccc(O)c2n1)OCc1ccc2cccc(O)c2n1 | 45.5% |
| S=C1SCN(Cc2ccccc2)CN1Cc1ccccc1 | 16.5% |
| COc1ccc(-c2cc(-c3ccccc3)nc(SCCCC(=O)NO)n2)cc1 | -31.2% (active) |
| CC(=O)OC[C@]12CC[C@@H](c3cn(Cc4ccc(Cn5cc([C@@H]6CC[C@]7(COC(C)=O)CC[C@]8(C)[C@H](CC[C@@H]9[C@@]%10(C)CC[C@H](OC(C)=O)C(C)(C)[C@@H]%10CC[C@]98C)[C@@H]67)nn5)cc4)nn3)[C@@H]1[C@H]1CC[C@@H]3[C@@]4(C)CC[C@H](OC(C)=O)C(C)(C)[C@@H]4CC[C@@]3(C)[C@]1(C)CC2 | 90.5% |
